Experimental data published in the supplement of paper PMC11732987, “Enantioselective OTUD7B fragment discovery through chemoproteomics screening and high-throughput optimisation” (Communications Chemistry, 2025).

What was measured:
Experiment in all cases: log2 ratio of Biotin-Ahx-Ub-VS probe labelling (fragment/DMSO); higher = less target engagement (more negative = stronger competition), active = hit call of the paper (q ≤ 0.05, log2 ratio ≤ -1)
Conditions in all cases: compound concentration: 200 uM; treatment time: 3 h
USP42 = molecular target: T1, USP42 (UniProt Q9H9J4)
T1 sequence (whole entry): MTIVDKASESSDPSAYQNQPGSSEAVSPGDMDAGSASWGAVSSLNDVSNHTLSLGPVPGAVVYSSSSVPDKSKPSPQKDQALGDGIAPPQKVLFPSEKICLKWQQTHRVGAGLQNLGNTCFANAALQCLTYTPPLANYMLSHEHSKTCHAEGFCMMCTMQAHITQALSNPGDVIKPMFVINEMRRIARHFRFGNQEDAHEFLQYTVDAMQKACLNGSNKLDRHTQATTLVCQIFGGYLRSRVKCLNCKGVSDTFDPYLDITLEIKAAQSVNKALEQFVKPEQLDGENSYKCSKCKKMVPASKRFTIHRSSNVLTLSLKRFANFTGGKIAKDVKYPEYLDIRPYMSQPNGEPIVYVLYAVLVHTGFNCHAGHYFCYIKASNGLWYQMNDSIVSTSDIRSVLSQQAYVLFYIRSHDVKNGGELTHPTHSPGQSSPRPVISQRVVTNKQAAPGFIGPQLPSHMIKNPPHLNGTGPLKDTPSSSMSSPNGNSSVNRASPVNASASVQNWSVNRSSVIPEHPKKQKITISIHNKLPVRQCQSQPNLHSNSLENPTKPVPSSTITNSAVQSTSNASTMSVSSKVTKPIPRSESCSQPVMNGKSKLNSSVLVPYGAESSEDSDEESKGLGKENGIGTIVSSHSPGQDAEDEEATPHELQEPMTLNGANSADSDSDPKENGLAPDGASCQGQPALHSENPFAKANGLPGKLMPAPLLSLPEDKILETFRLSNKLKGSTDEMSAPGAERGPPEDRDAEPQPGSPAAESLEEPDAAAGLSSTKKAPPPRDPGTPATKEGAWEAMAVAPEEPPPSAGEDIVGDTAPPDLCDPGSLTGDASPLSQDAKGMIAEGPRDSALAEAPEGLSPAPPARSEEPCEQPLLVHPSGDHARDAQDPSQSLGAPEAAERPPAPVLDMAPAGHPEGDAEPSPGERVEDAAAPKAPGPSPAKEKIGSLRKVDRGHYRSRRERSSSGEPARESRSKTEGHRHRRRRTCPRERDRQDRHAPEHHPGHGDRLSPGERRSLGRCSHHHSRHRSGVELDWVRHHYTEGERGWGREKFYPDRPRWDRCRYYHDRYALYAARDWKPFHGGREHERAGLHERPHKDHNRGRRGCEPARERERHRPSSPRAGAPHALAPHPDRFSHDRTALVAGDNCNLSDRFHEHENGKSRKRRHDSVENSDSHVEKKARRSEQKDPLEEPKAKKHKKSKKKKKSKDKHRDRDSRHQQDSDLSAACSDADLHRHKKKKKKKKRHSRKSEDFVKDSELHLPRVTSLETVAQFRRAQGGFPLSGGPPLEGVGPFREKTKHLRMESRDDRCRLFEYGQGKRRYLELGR
Summary of the method: (§1)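 Labelling with Biotin-Ahx-Ub-VS (0.5 µM final, 1 h) followed a 3 h triplicate treatment of HEK293T lysate (495 µg per sample, Tris/CHAPS/IGEPAL buffer with protease inhibitors) with fragment at 200 µM or vehicle. Labelled DUBs were NeutrAvidin-enriched, digested with LysC and trypsin, and run by diaPASEF LC-MS/MS. The values, average log2 fragment/vehicle ratios by unpaired t-test, come from global-median-normalised Spectronaut label-free quantities. Proteins with ≥2 unique peptides were used.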

USP46 = USP46 (UniProt P62068)
Summary of the method: as §1

USP47 = molecular target: T2, USP47 (UniProt Q96K76)
T2 sequence (whole entry): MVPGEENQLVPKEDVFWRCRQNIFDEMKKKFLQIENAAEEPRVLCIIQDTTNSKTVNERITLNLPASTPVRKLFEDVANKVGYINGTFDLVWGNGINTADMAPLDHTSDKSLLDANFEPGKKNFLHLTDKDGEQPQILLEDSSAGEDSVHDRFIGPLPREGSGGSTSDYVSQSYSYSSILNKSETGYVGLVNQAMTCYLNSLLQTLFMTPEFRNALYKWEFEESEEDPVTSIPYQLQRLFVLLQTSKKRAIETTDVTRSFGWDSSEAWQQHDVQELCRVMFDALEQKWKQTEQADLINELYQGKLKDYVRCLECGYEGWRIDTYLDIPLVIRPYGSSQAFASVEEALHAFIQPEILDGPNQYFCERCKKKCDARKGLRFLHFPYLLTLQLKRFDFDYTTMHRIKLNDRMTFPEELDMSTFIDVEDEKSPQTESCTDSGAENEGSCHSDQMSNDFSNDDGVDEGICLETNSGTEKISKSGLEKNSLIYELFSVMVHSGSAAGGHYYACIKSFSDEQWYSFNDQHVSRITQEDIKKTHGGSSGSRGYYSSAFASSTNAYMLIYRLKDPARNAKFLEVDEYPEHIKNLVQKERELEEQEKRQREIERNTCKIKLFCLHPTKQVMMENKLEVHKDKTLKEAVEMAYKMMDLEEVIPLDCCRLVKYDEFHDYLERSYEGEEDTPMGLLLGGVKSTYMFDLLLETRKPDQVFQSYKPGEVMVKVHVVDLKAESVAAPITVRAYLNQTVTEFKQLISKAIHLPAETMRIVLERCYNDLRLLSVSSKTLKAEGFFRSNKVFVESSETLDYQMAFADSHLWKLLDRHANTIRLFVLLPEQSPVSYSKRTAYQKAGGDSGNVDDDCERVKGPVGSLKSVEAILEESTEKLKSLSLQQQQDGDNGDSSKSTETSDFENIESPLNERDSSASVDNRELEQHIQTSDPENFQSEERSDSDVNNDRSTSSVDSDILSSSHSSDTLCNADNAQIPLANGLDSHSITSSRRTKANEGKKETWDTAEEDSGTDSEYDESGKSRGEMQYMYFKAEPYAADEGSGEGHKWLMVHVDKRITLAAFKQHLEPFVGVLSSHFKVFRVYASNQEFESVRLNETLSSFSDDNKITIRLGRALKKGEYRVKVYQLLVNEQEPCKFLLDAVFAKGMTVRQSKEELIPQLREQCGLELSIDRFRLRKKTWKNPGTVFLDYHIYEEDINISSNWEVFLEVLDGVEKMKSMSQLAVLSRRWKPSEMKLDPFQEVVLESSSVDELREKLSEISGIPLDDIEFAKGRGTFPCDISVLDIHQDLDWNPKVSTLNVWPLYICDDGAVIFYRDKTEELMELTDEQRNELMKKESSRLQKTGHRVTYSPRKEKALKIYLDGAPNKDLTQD
Summary of the method: as §1

USP48 = molecular target: T3, USP48 (UniProt Q86UV5)
T3 sequence (whole entry): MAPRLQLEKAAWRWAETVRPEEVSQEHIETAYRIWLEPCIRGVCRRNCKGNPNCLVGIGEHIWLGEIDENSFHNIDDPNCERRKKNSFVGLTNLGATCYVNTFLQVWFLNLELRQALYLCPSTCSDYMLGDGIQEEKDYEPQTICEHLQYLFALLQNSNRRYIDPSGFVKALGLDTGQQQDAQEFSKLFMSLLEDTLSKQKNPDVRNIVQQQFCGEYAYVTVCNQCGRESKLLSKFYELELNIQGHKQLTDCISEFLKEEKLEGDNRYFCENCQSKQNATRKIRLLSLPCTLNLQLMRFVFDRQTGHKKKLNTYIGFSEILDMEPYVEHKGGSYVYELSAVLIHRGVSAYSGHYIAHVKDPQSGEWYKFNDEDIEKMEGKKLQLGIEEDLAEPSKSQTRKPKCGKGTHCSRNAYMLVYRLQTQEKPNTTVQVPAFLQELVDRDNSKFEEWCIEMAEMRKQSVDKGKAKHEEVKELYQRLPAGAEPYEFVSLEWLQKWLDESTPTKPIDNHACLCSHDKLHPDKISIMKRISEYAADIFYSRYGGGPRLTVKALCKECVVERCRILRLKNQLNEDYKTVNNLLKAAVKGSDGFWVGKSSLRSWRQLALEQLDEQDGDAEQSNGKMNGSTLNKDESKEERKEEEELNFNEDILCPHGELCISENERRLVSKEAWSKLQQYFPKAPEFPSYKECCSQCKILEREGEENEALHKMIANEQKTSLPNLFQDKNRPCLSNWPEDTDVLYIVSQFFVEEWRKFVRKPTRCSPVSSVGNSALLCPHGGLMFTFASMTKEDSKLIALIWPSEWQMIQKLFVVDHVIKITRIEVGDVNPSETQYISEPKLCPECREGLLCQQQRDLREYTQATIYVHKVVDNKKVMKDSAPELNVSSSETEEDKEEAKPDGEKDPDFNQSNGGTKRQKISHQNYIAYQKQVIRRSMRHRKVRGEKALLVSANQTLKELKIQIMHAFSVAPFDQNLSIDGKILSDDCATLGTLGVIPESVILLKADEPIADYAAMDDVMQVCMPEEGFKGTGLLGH
Summary of the method: as §1

USP5 = molecular target: T4, USP5 (UniProt P45974)
T4 sequence (whole entry): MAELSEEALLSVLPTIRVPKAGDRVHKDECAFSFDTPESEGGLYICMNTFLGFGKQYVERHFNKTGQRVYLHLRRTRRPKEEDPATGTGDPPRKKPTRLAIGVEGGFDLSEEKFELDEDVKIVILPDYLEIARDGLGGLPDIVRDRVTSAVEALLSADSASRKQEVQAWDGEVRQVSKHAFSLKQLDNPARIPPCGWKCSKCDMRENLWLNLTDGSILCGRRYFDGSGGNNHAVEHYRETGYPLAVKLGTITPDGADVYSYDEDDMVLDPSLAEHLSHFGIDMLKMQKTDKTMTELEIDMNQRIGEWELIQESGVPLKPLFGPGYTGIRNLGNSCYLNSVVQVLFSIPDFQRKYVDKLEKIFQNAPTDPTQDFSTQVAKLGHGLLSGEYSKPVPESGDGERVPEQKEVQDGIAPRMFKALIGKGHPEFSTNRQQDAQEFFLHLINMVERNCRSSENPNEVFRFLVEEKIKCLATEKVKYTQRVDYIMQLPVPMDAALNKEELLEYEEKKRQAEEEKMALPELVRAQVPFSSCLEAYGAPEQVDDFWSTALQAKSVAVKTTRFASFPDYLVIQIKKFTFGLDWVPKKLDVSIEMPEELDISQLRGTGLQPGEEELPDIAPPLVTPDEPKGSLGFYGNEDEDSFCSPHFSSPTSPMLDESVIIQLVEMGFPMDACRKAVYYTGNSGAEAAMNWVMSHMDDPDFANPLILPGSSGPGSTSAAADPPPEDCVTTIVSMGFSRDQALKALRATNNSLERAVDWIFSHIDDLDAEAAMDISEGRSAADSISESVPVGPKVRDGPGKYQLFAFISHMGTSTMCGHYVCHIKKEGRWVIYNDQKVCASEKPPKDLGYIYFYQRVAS
Summary of the method: as §1

USP54 = USP54 (UniProt Q70EL1)
Summary of the method: as §1

USP7 = USP7 (UniProt Q93009)
Summary of the method: as §1

USP8 = molecular target: T5, USP8 (UniProt P40818)
T5 sequence (whole entry): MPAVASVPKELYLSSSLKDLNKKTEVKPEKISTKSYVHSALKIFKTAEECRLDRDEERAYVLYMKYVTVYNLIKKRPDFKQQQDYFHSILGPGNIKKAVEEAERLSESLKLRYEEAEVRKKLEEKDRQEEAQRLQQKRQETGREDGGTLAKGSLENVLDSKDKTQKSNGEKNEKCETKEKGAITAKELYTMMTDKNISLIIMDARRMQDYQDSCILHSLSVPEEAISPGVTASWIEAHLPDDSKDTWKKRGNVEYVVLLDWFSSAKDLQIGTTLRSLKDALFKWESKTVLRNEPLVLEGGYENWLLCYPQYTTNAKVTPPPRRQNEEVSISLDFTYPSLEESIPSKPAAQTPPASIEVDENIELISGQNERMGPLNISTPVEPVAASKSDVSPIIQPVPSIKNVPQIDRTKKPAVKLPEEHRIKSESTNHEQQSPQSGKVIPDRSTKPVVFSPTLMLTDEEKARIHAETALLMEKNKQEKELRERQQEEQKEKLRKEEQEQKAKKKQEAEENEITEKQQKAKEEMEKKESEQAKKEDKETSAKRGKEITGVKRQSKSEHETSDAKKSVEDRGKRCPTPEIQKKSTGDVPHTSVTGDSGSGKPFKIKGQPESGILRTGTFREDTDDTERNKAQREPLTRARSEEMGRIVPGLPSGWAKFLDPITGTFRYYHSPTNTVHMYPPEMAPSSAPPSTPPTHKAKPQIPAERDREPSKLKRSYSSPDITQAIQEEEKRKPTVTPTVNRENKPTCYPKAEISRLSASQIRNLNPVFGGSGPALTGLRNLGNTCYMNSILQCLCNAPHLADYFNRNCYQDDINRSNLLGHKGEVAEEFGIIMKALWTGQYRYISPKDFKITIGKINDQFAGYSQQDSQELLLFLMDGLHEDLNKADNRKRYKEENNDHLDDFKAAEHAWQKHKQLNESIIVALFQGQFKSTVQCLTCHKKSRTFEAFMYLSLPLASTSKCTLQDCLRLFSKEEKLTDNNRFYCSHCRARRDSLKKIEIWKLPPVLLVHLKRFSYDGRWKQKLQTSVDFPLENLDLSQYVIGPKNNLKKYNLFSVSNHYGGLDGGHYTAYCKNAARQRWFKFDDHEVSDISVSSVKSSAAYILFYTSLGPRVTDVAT
Summary of the method: as §1

USP9X = USP9X (UniProt Q93008)
Summary of the method: as §1

UniProt O00487 = molecular target: UniProt O00487
Summary of the method: as §1

Measured: log2 ratio of Biotin-Ahx-Ub-VS probe labelling

USP9X, sequence (Q93008 whole entry): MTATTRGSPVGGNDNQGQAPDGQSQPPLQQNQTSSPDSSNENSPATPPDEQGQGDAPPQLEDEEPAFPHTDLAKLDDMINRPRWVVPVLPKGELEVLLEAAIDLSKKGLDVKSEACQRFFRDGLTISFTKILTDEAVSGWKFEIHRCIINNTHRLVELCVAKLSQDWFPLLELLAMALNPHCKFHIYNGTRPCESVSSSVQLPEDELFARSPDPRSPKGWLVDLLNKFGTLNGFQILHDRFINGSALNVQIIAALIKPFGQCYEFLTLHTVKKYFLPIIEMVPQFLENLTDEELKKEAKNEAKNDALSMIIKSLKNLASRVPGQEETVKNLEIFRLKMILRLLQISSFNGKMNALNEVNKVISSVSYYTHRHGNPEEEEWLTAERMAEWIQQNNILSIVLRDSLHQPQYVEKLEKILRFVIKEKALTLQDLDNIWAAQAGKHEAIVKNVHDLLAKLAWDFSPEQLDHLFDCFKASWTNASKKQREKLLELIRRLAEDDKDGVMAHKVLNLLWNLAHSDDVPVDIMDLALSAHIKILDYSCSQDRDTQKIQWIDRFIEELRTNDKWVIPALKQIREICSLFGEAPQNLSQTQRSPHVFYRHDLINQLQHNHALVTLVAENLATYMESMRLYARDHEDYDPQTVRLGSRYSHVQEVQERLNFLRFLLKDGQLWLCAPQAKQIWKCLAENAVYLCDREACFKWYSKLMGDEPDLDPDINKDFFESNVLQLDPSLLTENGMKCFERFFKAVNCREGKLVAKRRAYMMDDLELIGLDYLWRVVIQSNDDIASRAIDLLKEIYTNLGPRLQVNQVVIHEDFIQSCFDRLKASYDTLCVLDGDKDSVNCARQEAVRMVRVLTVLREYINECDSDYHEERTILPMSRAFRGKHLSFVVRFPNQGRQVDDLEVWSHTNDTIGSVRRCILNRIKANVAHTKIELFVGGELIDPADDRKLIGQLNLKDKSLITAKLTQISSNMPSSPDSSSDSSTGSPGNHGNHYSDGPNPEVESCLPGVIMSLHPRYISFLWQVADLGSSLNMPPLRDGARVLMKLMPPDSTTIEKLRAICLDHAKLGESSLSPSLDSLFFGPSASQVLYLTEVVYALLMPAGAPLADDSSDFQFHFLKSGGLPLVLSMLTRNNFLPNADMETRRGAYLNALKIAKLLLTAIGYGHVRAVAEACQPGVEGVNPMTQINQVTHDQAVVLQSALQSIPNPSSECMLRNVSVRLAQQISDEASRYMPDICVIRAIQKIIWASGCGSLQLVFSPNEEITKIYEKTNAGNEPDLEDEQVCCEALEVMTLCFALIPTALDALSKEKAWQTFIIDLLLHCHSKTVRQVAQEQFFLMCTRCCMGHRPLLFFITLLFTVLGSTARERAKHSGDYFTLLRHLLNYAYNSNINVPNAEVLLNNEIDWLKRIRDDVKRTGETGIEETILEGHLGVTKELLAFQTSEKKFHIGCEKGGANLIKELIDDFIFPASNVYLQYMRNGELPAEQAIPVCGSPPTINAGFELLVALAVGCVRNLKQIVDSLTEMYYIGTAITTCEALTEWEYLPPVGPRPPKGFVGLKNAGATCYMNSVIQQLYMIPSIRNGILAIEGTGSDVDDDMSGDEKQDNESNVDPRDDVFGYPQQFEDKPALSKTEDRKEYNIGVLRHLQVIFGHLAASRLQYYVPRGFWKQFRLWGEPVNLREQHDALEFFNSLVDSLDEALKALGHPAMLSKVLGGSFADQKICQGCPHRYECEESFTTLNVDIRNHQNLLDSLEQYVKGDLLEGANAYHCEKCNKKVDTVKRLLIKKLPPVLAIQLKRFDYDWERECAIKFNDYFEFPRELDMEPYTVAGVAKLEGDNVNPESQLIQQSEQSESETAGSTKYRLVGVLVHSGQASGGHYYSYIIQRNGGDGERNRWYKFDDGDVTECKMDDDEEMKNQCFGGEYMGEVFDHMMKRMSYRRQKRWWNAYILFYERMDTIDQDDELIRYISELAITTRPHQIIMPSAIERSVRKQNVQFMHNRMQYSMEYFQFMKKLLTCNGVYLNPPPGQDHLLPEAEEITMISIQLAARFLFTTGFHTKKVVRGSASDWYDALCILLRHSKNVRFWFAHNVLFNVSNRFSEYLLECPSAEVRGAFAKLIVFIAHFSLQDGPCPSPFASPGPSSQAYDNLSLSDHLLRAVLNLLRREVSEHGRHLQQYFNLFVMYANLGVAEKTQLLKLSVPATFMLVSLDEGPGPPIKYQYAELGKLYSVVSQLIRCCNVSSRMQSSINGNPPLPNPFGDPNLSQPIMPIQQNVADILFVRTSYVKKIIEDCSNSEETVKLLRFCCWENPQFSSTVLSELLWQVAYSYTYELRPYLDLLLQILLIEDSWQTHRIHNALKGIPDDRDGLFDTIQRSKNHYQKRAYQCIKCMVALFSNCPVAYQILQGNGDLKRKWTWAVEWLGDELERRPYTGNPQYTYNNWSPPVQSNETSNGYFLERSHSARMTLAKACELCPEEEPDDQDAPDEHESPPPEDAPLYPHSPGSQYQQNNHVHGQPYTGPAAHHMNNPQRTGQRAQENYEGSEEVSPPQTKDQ
USP54, sequence (Q70EL1 whole entry): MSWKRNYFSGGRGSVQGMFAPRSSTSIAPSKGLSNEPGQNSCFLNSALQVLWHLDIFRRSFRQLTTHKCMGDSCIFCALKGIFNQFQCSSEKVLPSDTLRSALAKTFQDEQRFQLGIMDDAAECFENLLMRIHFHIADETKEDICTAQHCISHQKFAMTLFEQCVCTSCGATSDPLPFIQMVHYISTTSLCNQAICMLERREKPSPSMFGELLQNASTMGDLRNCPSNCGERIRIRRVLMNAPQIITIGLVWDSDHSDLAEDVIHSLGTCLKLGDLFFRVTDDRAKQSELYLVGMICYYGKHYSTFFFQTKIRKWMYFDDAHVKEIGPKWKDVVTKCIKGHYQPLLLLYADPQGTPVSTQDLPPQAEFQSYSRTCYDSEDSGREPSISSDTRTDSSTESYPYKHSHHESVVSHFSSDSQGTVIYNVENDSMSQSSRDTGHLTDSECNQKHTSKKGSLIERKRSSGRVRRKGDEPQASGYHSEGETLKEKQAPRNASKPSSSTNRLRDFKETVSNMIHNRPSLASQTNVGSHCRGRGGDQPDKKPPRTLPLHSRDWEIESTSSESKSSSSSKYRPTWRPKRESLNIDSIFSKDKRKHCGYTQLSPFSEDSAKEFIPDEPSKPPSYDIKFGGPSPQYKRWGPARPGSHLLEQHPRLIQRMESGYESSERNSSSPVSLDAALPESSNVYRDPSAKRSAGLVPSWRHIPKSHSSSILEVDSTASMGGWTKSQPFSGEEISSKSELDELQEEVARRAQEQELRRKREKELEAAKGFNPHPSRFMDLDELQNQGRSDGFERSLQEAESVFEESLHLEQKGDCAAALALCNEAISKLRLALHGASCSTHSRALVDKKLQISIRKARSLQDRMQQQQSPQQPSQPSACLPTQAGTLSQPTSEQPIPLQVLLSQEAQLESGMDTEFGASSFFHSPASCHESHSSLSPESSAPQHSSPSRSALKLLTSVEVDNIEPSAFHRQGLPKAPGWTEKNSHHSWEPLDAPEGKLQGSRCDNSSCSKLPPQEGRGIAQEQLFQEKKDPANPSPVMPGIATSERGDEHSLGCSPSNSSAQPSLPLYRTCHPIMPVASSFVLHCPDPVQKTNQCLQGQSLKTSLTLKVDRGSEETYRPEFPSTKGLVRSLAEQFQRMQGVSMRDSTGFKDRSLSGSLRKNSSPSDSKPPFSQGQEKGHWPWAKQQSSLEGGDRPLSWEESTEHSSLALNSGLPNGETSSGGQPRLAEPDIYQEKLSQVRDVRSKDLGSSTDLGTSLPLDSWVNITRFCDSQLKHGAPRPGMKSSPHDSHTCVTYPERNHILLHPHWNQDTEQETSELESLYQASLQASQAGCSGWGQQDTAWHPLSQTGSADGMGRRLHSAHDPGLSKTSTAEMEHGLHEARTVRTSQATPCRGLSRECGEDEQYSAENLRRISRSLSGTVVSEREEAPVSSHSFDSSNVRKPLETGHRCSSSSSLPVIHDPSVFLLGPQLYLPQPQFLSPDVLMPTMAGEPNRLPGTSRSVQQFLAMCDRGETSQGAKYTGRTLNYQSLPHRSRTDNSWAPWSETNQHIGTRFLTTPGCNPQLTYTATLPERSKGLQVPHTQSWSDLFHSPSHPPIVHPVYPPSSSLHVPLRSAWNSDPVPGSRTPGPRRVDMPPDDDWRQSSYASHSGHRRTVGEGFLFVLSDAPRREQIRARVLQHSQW
UniProt O00487, sequence (O00487 whole entry): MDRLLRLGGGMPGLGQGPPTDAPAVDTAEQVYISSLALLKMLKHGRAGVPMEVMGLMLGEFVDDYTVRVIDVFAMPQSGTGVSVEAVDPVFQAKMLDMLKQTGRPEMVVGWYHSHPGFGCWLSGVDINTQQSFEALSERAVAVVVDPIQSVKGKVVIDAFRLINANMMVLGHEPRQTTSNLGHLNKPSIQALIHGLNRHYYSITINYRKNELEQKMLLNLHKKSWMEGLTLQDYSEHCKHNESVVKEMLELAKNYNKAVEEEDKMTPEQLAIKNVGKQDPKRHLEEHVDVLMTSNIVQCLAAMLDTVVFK
USP46, sequence (P62068 whole entry): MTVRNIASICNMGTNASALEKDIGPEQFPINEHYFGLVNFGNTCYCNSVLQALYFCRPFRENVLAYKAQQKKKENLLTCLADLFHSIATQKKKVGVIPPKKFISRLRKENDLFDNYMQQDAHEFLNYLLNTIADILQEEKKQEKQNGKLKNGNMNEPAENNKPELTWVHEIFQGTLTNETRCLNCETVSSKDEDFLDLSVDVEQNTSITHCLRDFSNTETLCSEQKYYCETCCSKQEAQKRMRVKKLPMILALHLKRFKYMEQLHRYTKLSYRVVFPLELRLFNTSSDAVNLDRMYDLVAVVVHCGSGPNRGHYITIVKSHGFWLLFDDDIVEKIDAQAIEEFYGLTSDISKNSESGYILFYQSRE

CC1CCc2onc(CNC(=O)CCl)c2C1 (stereo not given)
inactive: USP42 0.0513 | USP46 0.0919 | USP47 -0.0836 | USP48 0.185 | USP5 0.386 | USP54 0.0792 | USP7 -0.00387 | USP8 -0.212 | USP9X -0.154 | UniProt O00487 0.0127
